Tcruzi prolif – T. cruzi intracellular proliferation inhibitors, primary screen, cell-based, beta-gal Tulahuen parasites, NIH3T3 host, luminescence. T. cruzi beta-gal in NIH3T3, GalScreen luminescence, 90 h. inhibition, % at 8.34 µM. actives 5.9% (n = 77,000);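 active = mean inhibition above about 93%, with at least 55% of replicates each passing it, limit read from the data, passing the limit was not always enough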
Pf Dd2 inh – P. falciparum Dd2 growth inhibitors, primary screen, SYBR Green fluorescence, single dose replicates; 72 h; stronger effect = lower value; actives 2.3% (n = 94,000); activity change, % at 10 µM; in the data active = activity change below about -80%
C diff HTS – C. difficile growth inhibitors, primary screen, HTS | Clostridium difficile clinical isolate growth, OD600, 24 h; stronger effect = lower value | growth activity, negative = inhibition, % at 16 µg/mL (by protocol) | actives 0.25% (n = 86,000) | AID 1259249, 2017;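 active = mean growth activity at or below -80% and every replicate also at or below -80%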;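 also: 0% = DMSO wells and -100% = levofloxacin 16 µg/mL wells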
* marks the source's active call; other numbers are inactive results; . = not tested or not shown; ! = not active in a repeat. Rows were chosen to be rich in hits. Some 6.7% of all compounds tested hit in one or more screens of this group.

SMILES	Tcruzi prolif	Pf Dd2 inh	C diff HTS
CCNC(=O)C[C@@H]1CC[C@H]2[C@@H](COC[C@H](O)CN2C(=O)Nc2ccc(C(F)(F)F)cc2)O1	-22	3	67
O=C(NCC[C@@H]1CC[C@H](NC(=O)c2cnccn2)[C@@H](CO)O1)Nc1ccc(F)cc1	-20	22	-1
O=C(Nc1ccc2c(c1)[C@H]1C[C@@H](CC(=O)N3CCc4ccccc4C3)O[C@@H](CO)[C@H]1O2)Nc1ccccc1F	.	-57	6
COc1ccccc1CNC(=O)C[C@@H]1CC[C@@H]2[C@H](COC[C@H](O)CN2Cc2ccccc2)O1	.	-19	10
COc1ccc(NC(=O)N(C)C[C@@H]2Oc3ncc(C#CCC(C)C)cc3C(=O)N([C@@H](C)CO)C[C@H]2C)cc1	.	-51	-14
COc1cccc(CN2CCC3(CC2)CN(C(=O)C2CC2)[C@H](CO)c2c3c3ccc(OC)cc3n2C)c1	.	-85*	3
COc1ccc(CN(C)C[C@@H]2Oc3c(NC(=O)c4ccc(-c5nccs5)cc4)cccc3C(=O)N([C@@H](C)CO)C[C@H]2C)cc1	8	-90*	-16
O=C(Nc1ccccc1)N1CCCCN2[C@H](CO)[C@H](c3ccc(C#CC4CC4)cc3)[C@@H]2C1	76	-5	-3
C[C@@H]1CN([C@@H](C)CO)S(=O)(=O)c2ccc(C3=CCCCC3)cc2O[C@H]1CN(C)C(=O)c1ccccc1	57	-33	-3
CCCC#Cc1cnc2c(c1)C(=O)N([C@H](C)CO)C[C@@H](C)[C@H](CN(C)C(=O)c1ccc3c(c1)OCO3)O2	22	-42	.
COc1ccc(-c2ccc3c(c2)[C@H]2[C@H](CCN2C(=O)C2CC2)[C@@H](CO)N3C)cc1	82	-7	14
C[C@@H]1CCCCO[C@@H](CN(C)C(=O)c2ccccc2)[C@@H](C)CN([C@H](C)CO)C(=O)c2cc(NC(=O)CCC(F)(F)F)ccc2O1	-17	2	-4
CO[C@H]1CN(C)C(=O)c2cc(NC(=O)c3ccc4c(c3)OCO4)ccc2OC[C@@H](C)N(CC2CC2)C[C@H]1C	-29	4	.
COc1ccc2c3c(n(C)c2c1)[C@H](CO)N(C(=O)C1CCCC1)CC31CCN(C(=O)CN(C)C)CC1	.	-63	0
Cc1ccc(S(=O)(=O)N(C)C[C@H]2Oc3c(cccc3N(C)C)C(=O)N([C@H](C)CO)C[C@H]2C)cc1	-21	13	0
C[C@H](CO)N1C[C@H](C)[C@H](CN(C)Cc2ccc(C(=O)Nc3ccccc3N)cc2)Oc2ccc(NC(=O)Cc3ccccc3)cc2CC1=O	.	-87*	15
C[C@@H]1CCCCO[C@H](CN(C)Cc2ccc(C(F)(F)F)cc2)[C@@H](C)CN([C@@H](C)CO)C(=O)c2cc(NC(=O)c3ccccc3)ccc2O1	68	-86*	23
Cc1ccc(S(=O)(=O)N(C)C[C@@H]2OCCCC[C@@H](C)Oc3ccc(NC(=O)NC4CCCCC4)cc3C(=O)N([C@H](C)CO)C[C@@H]2C)cc1	65	-77	10
COc1ccc(NC(=O)N[C@H]2CC[C@@H](CCn3cc(-c4ccc(F)cc4)nn3)O[C@H]2CO)cc1	.	-19	1
C[C@H]1CN([C@@H](C)CO)C(=O)c2ccccc2-c2ccccc2CO[C@@H]1CN(C)S(=O)(=O)c1ccc(C#N)cc1	6	-26	.
CC(C)CC#Cc1ccc2c(c1)O[C@@H](CN(C)Cc1cncnc1)[C@H](C)CN([C@@H](C)CO)S2(=O)=O	82	-36	2
CC(C)CC#Cc1ccc([C@H]2[C@@H](CO)N3CCCCN(S(=O)(=O)c4ccc(F)cc4)C[C@H]23)cc1	63	-68	-4
COc1ccc(CN(C)C[C@@H]2Oc3ccc(NC(=O)Nc4c(C)noc4C)cc3C(=O)N([C@@H](C)CO)C[C@H]2C)cc1	71	27	-1
C[C@@H]1CN([C@@H](C)CO)C(=O)c2cccc(NC(=O)c3nc4ccccc4s3)c2O[C@H]1CN(C)Cc1ccc(C(=O)Nc2ccccc2N)cc1	104*	-91*	.
C[C@@H](NC(=O)[C@H]1[C@H](CO)[C@H]2Cn3c(ccc(-c4cccnc4)c3=O)[C@@H]1N2C)c1ccccc1	4	8	2
SMILES	Tcruzi prolif	Pf Dd2 inh	C diff HTS
C[C@H]1CN([C@@H](C)CO)C(=O)Cc2cc(NC(=O)Nc3ccc(C(F)(F)F)cc3)ccc2O[C@@H]1CN(C)C(=O)Nc1ccc2c(c1)OCO2	.	-93*	4
C[C@@H]1CCCCO[C@@H](CN(C)Cc2ccc(C(=O)Nc3ccccc3N)cc2)[C@@H](C)CN([C@H](C)CO)C(=O)c2cc(NS(=O)(=O)c3ccc(F)cc3)ccc2O1	.	-77	1
C[C@H](CO)N1C[C@H](C)[C@H](CN(C)Cc2cccc(F)c2)Oc2ncc(C3=CCCCC3)cc2C1=O	.	3	26
C[C@@H]1CN([C@@H](C)CO)C(=O)c2cc(NC(=O)c3ccccc3)ccc2O[C@@H](C)CCCCO[C@H]1CN(C)C(=O)Nc1cccc2ccccc12	79	-81*	0
O=C(C[C@H]1CC[C@@H]2[C@H](COC[C@@H](O)CN2Cc2cccc(-c3ccncc3)c2)O1)N1CCCCC1	86	-16	.
C[C@@H]1CCCCO[C@@H](CN(C)Cc2ccccc2)[C@H](C)CN([C@H](C)CO)C(=O)c2cc(NC(=O)Nc3ccc(F)cc3)ccc2O1	73	-69	8
COc1ccccc1C#Cc1ccc2c(c1)[C@@H]1NCC[C@@H]1[C@H](CO)N2	.	-90*	0
COc1ccc(S(=O)(=O)N(C)C[C@H]2OCCCC[C@@H](C)Oc3ccc(NS(=O)(=O)c4c(C)noc4C)cc3C(=O)N([C@@H](C)CO)C[C@@H]2C)cc1	83	-50	0
COc1ccc2c3c([nH]c2c1)[C@@H](CO)N(C(=O)Nc1ccc(F)cc1)CC31CN(Cc2ccccc2OC)C1	.	-92*	-11
C[C@@H]1CN([C@@H](C)CO)C(=O)c2cccc(NC(=O)CCCCCC(=O)Nc3ccccc3N)c2O[C@H]1CN(C)C(=O)Nc1ccc(C(F)(F)F)cc1	.	-84*	0
O=C(C[C@@H]1CC[C@H]2[C@@H](COC[C@@H](O)CN2C(=O)Nc2ccc(C(F)(F)F)cc2)O1)NCC1CCCCC1	.	7	-100*!
COCC#Cc1cnc2c(c1)C(=O)N([C@@H](C)CO)C[C@H](C)[C@@H](CN(C)Cc1ccccc1F)O2	-4	-54	-1
CCS(=O)(=O)NCC[C@H]1CC[C@H](NC(=O)C2CC2)[C@@H](CO)O1	.	12	2
C[C@@H]1CCCCO[C@H](CN(C)C(=O)C2CCCCC2)[C@@H](C)CN([C@@H](C)CO)C(=O)c2cc(NC(=O)CCCN(C)C)ccc2O1	-24	-7	.
O=C(Nc1ccc(C(F)(F)F)cc1)N1[C@@H]2CNC[C@H]1C2c1ccc(-c2ccccc2)cc1 (stereo partly drawn)	.	-29	-99*!
C[C@@H]1CCCCO[C@@H](CN(C)Cc2ccc(Cl)c(Cl)c2)[C@H](C)CN([C@@H](C)CO)C(=O)c2cc(NC(=O)Nc3ccc(C(F)(F)F)cc3)ccc2O1	72	-85*	16

Assay outcomes as filed in PubChem BioAssay.
